Measurements: PubChem BioAssay (EPA / NIEHS)
Calls of active or inactive are those of the source. Rule for the calls: active = hit-call score of the fitted dose curve at least 0.9, where 1 is the maximum; inactive = score below 0.9.

Read-out: Monokine induced gamma interferon (MIG), CXCL9 (gene 4283)
Assay: BSK_SAg_MIG: BioMAP Diversity Plus: SAg Assay for Monokine induced gamma interferon (MIG) Biomarker Activity (AID 2283092)
Details: primary human HUVEC with PBMC; actives raise or lower the signal
Experimental: BSK_SAg is a cell-based, multiplexed-readout assay that uses umbilical vein endothelium and peripheral blood mononuclear cells, a human vascular primary cell co-culture, with measurements taken at 24 hours after chemical dosing in a 96-well plate.BSK_SAg_MIG is an assay component measured in the BSK_SAg assay. It measures MIG antibody related to regulation of gene expression using ELISA technology.Data from the assay component BSK_SAg_MIG was analyzed into 1 assay endpoint. This assay endpoint, BSK_SAg_MIG, was analyzed with bidirectional fitting relative to DMSO as the negative control and baseline of activity. Using a type of binding reporter, gain or loss-of-signal activity can be used to understand changes in the signaling as they relate to the gene CXCL9. Furthermore, this assay endpoint can be referred to as a primary readout, because this assay has produced multiple assay endpoints where this one serves a signaling function. To generalize the intended target to other relatable targets, this assay endpoint is annotated to the cytokine intended target family, where the subfamily is chemotactic factor.
The levels of cell surface (or secreted, indicated by the prefix "s") biomarker endpoints were measured by ELISA. Overt cytotoxicity to cells in confluent adherent cultures (all systems other than the BT system) was assessed by measuring total protein levels using sulforhodamine B (SRB) staining in parallel cultures at the time of biomarker measurements, indicated as SRB endpoints. For proliferation assays for adherent cell types, individual cell types are cultured at sub-confluence and relative cell numbers quantified by SRB staining at time points optimized for each system (48 h: 3C and CASM3C systems; 72 h: BT and HDF3CGF systems; 96 h: SAg system). SRB was performed by staining cells with 0.1% SRB after fixation with 10% TCA and reading wells at 560 nm.Viability and proliferation of PBMC (T cells) was quantified by Alamar Blue reduction for the SAg and BT systems. For PBMC viability (referred to as PBMC Cytotoxicity within the assay endpoint names), cells were plated (75,000/well in a 96-well plate) and then chemical samples added for 1 h before addition of activators, SEB and TSST-1 (20 ng/mL final concentration each). Cells were incubated for 90 h. Then, Alamar Blue (20 uL/well) (Invitrogen, Cat DAL1100) was added for 6 h, and the plates were read with a fluorescence microplate reader at 546/580 nm (excitation/emission). For PBMC proliferation, cells were plated and activated as above but incubated for only 16 h prior to addition of Alamar Blue. Plates were read after 6 h.

| SMILES | outcome | AC50 |
| --- | --- | --- |
| O=[N+]([O-])C(CO)(CO)CO | inactive |  |
| CC(=O)Oc1ccccc1C(=O)O | inactive |  |
| Cc1ccc(Cl)cc1 | inactive |  |
| CC(C)(C)c1cc(O)c(C(C)(C)C)cc1O | inactive |  |
| Cc1ccccc1Cl | inactive |  |
| NS(=O)(=O)c1cc2c(cc1Cl)NCNS2(=O)=O | inactive |  |
| CCCCCCCCCCCCCO | inactive |  |
| CCNc1cccc(C)c1 | inactive |  |
| Nc1ccc(S(=O)(=O)c2ccc(N)cc2)cc1 | inactive |  |
| O=C(N[C@@H](Cc1ccccc1)[C@@H](O)C(=O)N1C[C@@H](O)[C@@H](O)C1)c1cc2cc(Cl)ccc2[nH]1 | inactive |  |
| Clc1cc(Cl)c(Cl)cc1Cl | inactive |  |
| Cc1cc(=O)[nH]c(=S)[nH]1 | inactive |  |
| O=c1[nH]cc(F)c(=O)[nH]1 | inactive |  |
| NCC1(Cc2noc(=O)[nH]2)CCCCC1 | inactive |  |
| CNC(=O)[C@H]1O[C@@H](n2cnc3c(NCc4cc(Cl)ccc4OCc4cc(C)no4)ncnc32)[C@H](O)[C@@H]1N | inactive |  |
| CNCc1cc(F)ccc1Oc1ccc(Cl)c(Cl)c1 | inactive |  |
| CC(=O)C(C)=CC1C(C)=CCCC1(C)C (stereo not given) | inactive |  |
| C[Si]1(C)O[Si](C)(C)O[Si](C)(C)O[Si](C)(C)O1 | inactive |  |
| CCCCCCCCCCC | inactive |  |
| CC(CO)OC(C)CO (stereo not given) (tested in a mixture with another compound) | inactive |  |

| SMILES | outcome | AC50 |
| --- | --- | --- |
| CC(=O)OC/C=C(\C)CCC=C(C)C | inactive |  |
| CC(=O)OCCOCCOCCOC(C)=O | inactive |  |
| Cc1nc(C)nc(N2C[C@@H](C)N(c3ccnc([C@@H](C)O)n3)[C@@H](C)C2)n1 | inactive |  |
| Cc1ccc(N(C)C)cc1 | inactive |  |
| C=CCOC(=O)c1ccccc1C(=O)OCC=C | inactive |  |
| Nc1nc(N)c2nc(CNc3ccc(C(=O)N[C@@H](CCC(=O)O)C(=O)O)cc3)cnc2n1 | inactive |  |
| O=c1c(O)c(-c2ccc(O)c(O)c2)oc2cc(O)cc(O)c12 | inactive |  |
| Cc1ccc2ncccc2c1 | inactive |  |
| CCCCCCCCCCCCCCCCCC(=O)O | inactive |  |
| Oc1ccc2ccccc2c1N=Nc1ccccc1 | inactive |  |
| Cc1cc(NC(=O)C(=O)O)cc(C)c1Oc1ccc(O)c2c1CCC2 | inactive |  |
| FC(F)(F)C(F)(F)C(F)(F)C(F)(F)C(F)(F)C(F)(F)CCI | inactive |  |
| CC1(C)NC(=O)NC1=O | inactive |  |
| CCCCC(CC)COC(=O)CC(C(=O)OCC(CC)CCCC)S(=O)(=O)O (stereo not given) |  | 38 µM (active) |
| Cc1cccc([N+](=O)[O-])c1C | inactive |  |
| CC1(C)CC(N=C=O)CC(C)(CN=C=O)C1 (stereo not given) | inactive |  |
| Cc1ccc(C)c(O)c1C | inactive |  |
| COc1cc(C=O)ccc1O | inactive |  |
| CCOC(=O)C(C)(C)Oc1ccc(Cl)cc1 | inactive |  |
| CCCCCCOCCO | inactive |  |
